Measurements published in PubChem BioAssay AID1159580 (chemical genetic matrix, 2015).
The whole screen tested about 5,500 compounds, of which about 2,000 (36%) were called active. About 18% were inconclusive and are not listed. No stated cut-off is given here; in the data, active means normalized growth mostly below about 0.91 (no sharp cut-off); inconclusive means no clear call, values can overlap the other calls; inactive means mostly above about 0.92. The list shows a part of the results.

Test: chemical genetic growth profiling, strain panel (AID 1159580);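 further: tested at 20 µM; growth read once vehicle control cultures reached saturation at 30 °C; 1 = growth at the plate median or of vehicle wells; lower values mean less growth of the strain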
Conditions: growth OD
[1] = S. cerevisiae deletion strains, locus YBR021W, strain FUR4, active compounds read low
[2] = S. cerevisiae deletion strains, locus YBR229C, strain ROT2, active compounds read low
[3] = S. cerevisiae deletion strains, locus YCL029C, strain bik1, active compounds read low
[4] = S. cerevisiae deletion strains, locus YDL035C, strain GPR1, active compounds read low
[5] = S. cerevisiae deletion strains, locus YDL074C, strain BRE1, active compounds read low
[6] = S. cerevisiae deletion strains, locus YDL101C, strain DUN1, active compounds read low
[7] = S. cerevisiae deletion strains, locus YDL185W, strain tfp1, active compounds read low
[8] = S. cerevisiae deletion strains, locus YDL192W, strain arf1, active compounds read low
[9] = S. cerevisiae deletion strains, locus YDR101C, strain arx1, active compounds read low
[10] = S. cerevisiae deletion strains, locus YDR150W, strain NUM1, active compounds read low
[11] = S. cerevisiae deletion strains, locus YDR162C, strain NBP2, active compounds read low
[12] = S. cerevisiae deletion strains, locus YDR318W, strain mcm21, active compounds read low
[13] = S. cerevisiae deletion strains, locus YDR388W, active compounds read low
[14] = S. cerevisiae deletion strains, locus YDR502C, strain sam2, active compounds read low
[15] = S. cerevisiae deletion strains, locus YEL061C, strain CIN8, active compounds read low
[16] = S. cerevisiae deletion strains, locus YER110C, active compounds read low
[17] = S. cerevisiae deletion strains, locus YER155C, strain BEM2, active compounds read low
[18] = S. cerevisiae deletion strains, locus YER167W, strain BCK2, active compounds read low
[19] = S. cerevisiae deletion strains, locus YGL078C, strain dbp3, active compounds read low
[20] = S. cerevisiae deletion strains, locus YGL086W, strain mad1, active compounds read low
[21] = S. cerevisiae deletion strains, locus YGL248W, strain PDE1, active compounds read low
[22] = S. cerevisiae deletion strains, locus YGR135W, strain pre9, active compounds read low
[23] = S. cerevisiae deletion strains, locus YGR252W, strain gcn5, active compounds read low
[24] = S. cerevisiae deletion strains, locus YHR030C, strain SLT2, active compounds read low
[25] = S. cerevisiae deletion strains, locus YHR079C, strain IRE1 (second series), active compounds read low
[26] = S. cerevisiae deletion strains, locus YHR094C, strain hxt1, active compounds read low
[27] = S. cerevisiae deletion strains, locus YHR129C, strain ARP1, active compounds read low
[28] = S. cerevisiae deletion strains, locus YHR200W, strain rpn10, active compounds read low
[29] = S. cerevisiae deletion strains, locus YIL066C, strain RNR3, active compounds read low
[30] = S. cerevisiae deletion strains, locus YIL073C, strain SPO22, active compounds read low
[31] = S. cerevisiae deletion strains, locus YIL125W, strain kgd1, active compounds read low
[32] = S. cerevisiae deletion strains, locus YIR030C, strain dcg1, active compounds read low
[33] = S. cerevisiae deletion strains, locus YJL095W, strain BCK1, active compounds read low
[34] = S. cerevisiae deletion strains, locus YJL134W, strain LCB3, active compounds read low
[35] = S. cerevisiae deletion strains, locus YJL168C, strain set2, active compounds read low
[36] = S. cerevisiae deletion strains, locus YJL187C, strain SWE1 (second series), active compounds read low
[37] = S. cerevisiae deletion strains, locus YJR043C, strain POL32, active compounds read low
[38] = S. cerevisiae deletion strains, locus YJR075W, strain HOC1, active compounds read low
[39] = S. cerevisiae deletion strains, locus YKL009W, strain mrt4, active compounds read low
[40] = S. cerevisiae deletion strains, locus YKL068W, active compounds read low
[41] = S. cerevisiae deletion strains, locus YKL085W, strain MDH1 (second series), active compounds read low
[42] = S. cerevisiae deletion strains, locus YKL085W, strain MDH1, active compounds read low
[43] = S. cerevisiae deletion strains, locus YKR001C, strain vps1, active compounds read low
[44] = S. cerevisiae deletion strains, locus YLR039C, strain RIC1, active compounds read low
[45] = S. cerevisiae deletion strains, locus YLR058C, strain SHM2, active compounds read low
[46] = S. cerevisiae deletion strains, locus YLR102C, strain apc9, active compounds read low
[47] = S. cerevisiae deletion strains, locus YLR262C, strain YPT6, active compounds read low
[48] = S. cerevisiae deletion strains, locus YLR268W, strain sec22, active compounds read low
[49] = S. cerevisiae deletion strains, locus YLR330W, strain CHS5, active compounds read low
[50] = S. cerevisiae deletion strains, locus YLR342W, strain FKS1 (second series), active compounds read low
[51] = S. cerevisiae deletion strains, locus YLR371W, strain rom2, active compounds read low
[52] = S. cerevisiae deletion strains, locus YLR418C, strain cdc73, active compounds read low
[53] = S. cerevisiae deletion strains, locus YML016C, strain PPZ1, active compounds read low
[54] = S. cerevisiae deletion strains, locus YML032C, strain rad52, active compounds read low
[55] = S. cerevisiae deletion strains, locus YML124C, strain tub3, active compounds read low
[56] = S. cerevisiae deletion strains, locus YMR078C, strain ctf18, active compounds read low
[57] = S. cerevisiae deletion strains, locus YMR223W, strain ubp8, active compounds read low
[58] = S. cerevisiae deletion strains, locus YMR263W, strain SAP30, active compounds read low
[59] = S. cerevisiae deletion strains, locus YMR307W, strain GAS1, active compounds read low
[60] = S. cerevisiae deletion strains, locus YNL067W, strain RPL9B, active compounds read low
[61] = S. cerevisiae deletion strains, locus YNL128W, strain TEP1, active compounds read low
[62] = S. cerevisiae deletion strains, locus YNL233W, strain BNI4, active compounds read low
[63] = S. cerevisiae deletion strains, locus YNL250W, strain rad50, active compounds read low
[64] = S. cerevisiae deletion strains, locus YNL271C, strain bni1, active compounds read low
[65] = S. cerevisiae deletion strains, locus YNL298W, strain CLA4, active compounds read low
[66] = S. cerevisiae deletion strains, locus YNL307C, strain MCK1, active compounds read low
[67] = S. cerevisiae deletion strains, locus YNL322C, strain KRE1, active compounds read low
[68] = S. cerevisiae deletion strains, locus YNR052C, strain pop2, active compounds read low
[69] = S. cerevisiae deletion strains, locus YOL012C, strain htz1
[70] = S. cerevisiae deletion strains, locus YOL147C, strain pex11, active compounds read low
[71] = S. cerevisiae deletion strains, locus YOR061W, strain CKA2, active compounds read low
[72] = S. cerevisiae deletion strains, locus YOR069W, strain VPS5, active compounds read low
[73] = S. cerevisiae deletion strains, locus YOR136W, strain idh2, active compounds read low
[74] = S. cerevisiae deletion strains, locus YOR144C, strain elg1, active compounds read low
[75] = S. cerevisiae deletion strains, locus YOR184W, strain ser1, active compounds read low
[76] = S. cerevisiae deletion strains, locus YOR316C, strain cot1, active compounds read low
[77] = S. cerevisiae deletion strains, locus YPR119W, strain clb2, active compounds read low
[78] = S. cerevisiae deletion strains, locus YPR141C, strain kar3, active compounds read low
[79] = S. cerevisiae deletion strains, locus YPR163C, strain tif3, active compounds read low
[80] = S. cerevisiae deletion strains, locus YPR167C, strain met16, active compounds read low
[81] = S. cerevisiae deletion strains, strain wtn01, active compounds read low
[82] = S. cerevisiae deletion strains, locus YGR078C, strain PAC10, active compounds read low
[83] = S. cerevisiae deletion strains, locus YNL153C, strain GIM3, active compounds read low

Measured: normalized growth

CC(=O)O[C@@H]1CC2C(C)(C)CCC[C@]2(C)C2CC[C@]3(C)C(=CC(=O)O[C@H]3c3ccoc3)[C@@]21C (stereo partly drawn)
inactive: [1] 1.02 | [2] 1.01 | [3] 1 | [4] 1.02 | [5] 1.01 | [6] 1.01 | [7] 1.01 | [8] 0.999 | [9] 1.01 | [10] 1.02 | [11] 1 | [12] 0.981 | [13] 1.01 | [14] 0.977 | [15] 1.02 | [16] 1.01 | [17] 1 | [18] 1.02 | [19] 0.982 | [20] 0.984 | [21] 1.01 | [22] 0.978 | S. cerevisiae deletion strains, locus YGR229C, strain SMI1, active compounds read low 0.97 | [23] 0.993 | [24] 1.02 | [25] 1 | [26] 1 | [27] 1.02 | [28] 1.01 | [29] 1.02 | [30] 1.02 | [31] 1 | [32] 1 | [33] 0.97 | [34] 1.02 | [35] 0.994 | [36] 1 | [37] 1.05 | [38] 1.01 | [39] 1.03 | [40] 0.989 | [41] 1.01 | [42] 1.01 | [43] 0.967 | [44] 0.902 | [45] 1.01 | [46] 1 | [47] 0.928 | [48] 0.973 | [49] 1.02 | [50] 0.983 | [51] 1 | [52] 0.941 | [53] 1.02 | [54] 0.99 | [55] 0.993 | [56] 0.986 | [57] 0.983 | [58] 1.02 | [59] 1.09 | [60] 1.01 | [61] 1.03 | [62] 0.948 | [63] 0.968 | [64] 1 | [65] 0.992 | [66] 0.992 | [67] 1.02 | [68] 0.993 | S. cerevisiae deletion strains, locus YOL006C, strain TOP1, active compounds read low 1.06 | [69] 0.86 | [70] 1.01 | [71] 1.01 | [72] 1.02 | [73] 0.997 | [74] 0.999 | [75] 0.982 | [76] 1 | [77] 0.985 | [78] 1.01 | [79] 0.994 | [80] 0.998 | [81] 0.996

O=C(O)CCC(=O)N1CCCC1C(=O)O (stereo not drawn)
inactive: S. cerevisiae deletion strains, locus YAL040C, strain CLN3, active compounds read low 1.03 | S. cerevisiae deletion strains, locus YCL061C, strain MRC1 (second series), active compounds read low 1 | [10] 0.998 | S. cerevisiae deletion strains, locus YDR363W, strain ESC2, active compounds read low 1.02 | S. cerevisiae deletion strains, locus YER002W, strain NOP16, active compounds read low 1.01 | [82] 0.979 | [38] 1.03 | [58] 1.01 | [59] 0.972 | [61] 0.999 | [83] 1.24 | S. cerevisiae deletion strains, locus YNL175C, strain NOP13, active compounds read low 0.991 | S. cerevisiae deletion strains, locus YNL197C, strain WHI3, active compounds read low 0.993 | S. cerevisiae deletion strains, locus YNL224C, strain SQS1, active compounds read low 0.992 | [67] 1.02 | S. cerevisiae deletion strains, locus YOR083W, strain WHI5 (second series), active compounds read low 0.989

O=C(O)c1cc(O)ccc1O
inactive: S. cerevisiae deletion strains, locus YAL013W, strain DEP1, active compounds read low 0.986 | [1] 0.948 | [2] 0.992 | [3] 0.994 | [4] 0.995 | [5] 0.978 | [6] 0.999 | [7] 1 | [8] 0.993 | [9] 0.965 | [10] 0.993 | [11] 1.01 | [12] 1.01 | [13] 0.989 | [14] 0.989 | [15] 0.998 | [16] 0.981 | [17] 0.996 | [18] 0.988 | [19] 0.988 | [20] 0.975 | [21] 1.02 | [82] 1.02 | [22] 1.01 | [23] 1.12 | [24] 0.989 | [25] 0.986 | [26] 0.99 | [27] 0.994 | [28] 0.989 | [29] 0.985 | [30] 0.976 | [31] 0.987 | [32] 1 | [33] 1.03 | [34] 0.984 | [35] 0.998 | [36] 1.01 | [37] 1.01 | [39] 0.964 | [40] 0.992 | [41] 1 | [42] 1 | S. cerevisiae deletion strains, locus YKL190W, strain CNB1, active compounds read low 0.997 | [43] 0.985 | [44] 1.05 | [45] 1 | [46] 0.987 | [47] 1.05 | [48] 0.986 | [49] 0.991 | [50] 0.95 | [51] 0.989 | [52] 1.05 | [53] 0.995 | [54] 1.01 | [55] 1 | [56] 0.992 | [57] 1.04 | [59] 1.07 | [60] 1.01 | [83] 1.02 | [62] 1 | [63] 0.976 | [64] 0.994 | [65] 0.994 | [66] 0.98 | [67] 1 | [68] 1 | [69] 1.12 | [70] 0.99 | [71] 0.996 | [72] 0.987 | [73] 0.995 | [74] 0.989 | [75] 1 | [76] 0.985 | S. cerevisiae deletion strains, locus YPL241C, strain CIN2, active compounds read low 1 | [77] 0.994 | [78] 0.981 | [79] 0.999 | [80] 1.01 | [81] 0.943 | S. cerevisiae strains, strain wild type, active compounds read low 0.994
